Screening results (PubChem BioAssay)
MEX-5 binding = C. elegans MEX-5 TCR-2 RNA binding activity | MEX-5/FITC-TCR2 RNA binding, fluorescence polarization; stronger effect = lower value | activity score (negative = inhibition of binding), % at 10 µM | actives 0.38% (n = 300,000);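 active = inhibition past about -25% in most replicates, and total fluorescence under double the plate's negative control median, limit read from the data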;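 note: 0% = DMSO and -100% = 5 µM competing unlabeled TCR2 RNA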
Bcl-xL primary = inhibitors of human Bcl-xL | inhibition, % at 10.9 µM | Q07817 | AID 2129 | GST-Bcl-xL / FITC-Bim BH3 peptide fluorescence polarization | actives 0.7% (n = 320,000);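 active = inhibition above the mean of all tested compounds plus 3 SD, cutoff set per campaign, cut at about 30% in these data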;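 note: 0% = DMSO wells and 100% = unlabeled Bim-BH3 peptide competitor; inhibitors lower millipolarization by displacing the labeled peptide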
Target sequence (Q07817 whole entry, looked up): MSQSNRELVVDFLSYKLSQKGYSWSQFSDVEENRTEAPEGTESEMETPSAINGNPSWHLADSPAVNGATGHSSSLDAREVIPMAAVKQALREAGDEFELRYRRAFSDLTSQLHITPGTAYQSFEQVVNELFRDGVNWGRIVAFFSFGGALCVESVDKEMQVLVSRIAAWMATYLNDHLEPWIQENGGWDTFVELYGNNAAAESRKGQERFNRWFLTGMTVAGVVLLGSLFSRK
EBV gp42 block = blocks Epstein-Barr virus glycoprotein 42 binding; inhibition, % (tested at 21.74 µM); actives 0.42% (n = 220,000); Fluorescence polarization binding assay, mP read-out; AID 1085; Q1HVG2; in the data active = inhibition above about 50%
MCL1-BIM inh = disrupts human MCL1 binding to BIM-BH3 peptide | AID 2057 | Q07820 | inhibition, % at 10.9 µM | actives 0.68% (n = 320,000) | GST-MCL1 / FITC-Bim-BH3 fluorescence polarization;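 active = inhibition above the mean inhibition of all tested compounds plus 3 SD, set per campaign, cut at about 40% in these data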;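 note: 0% = DMSO wells and 100% = unlabeled Bim-BH3 peptide control; higher means more loss of mP so more displacement of Bim peptide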
Target sequence (Q07820 whole entry, looked up): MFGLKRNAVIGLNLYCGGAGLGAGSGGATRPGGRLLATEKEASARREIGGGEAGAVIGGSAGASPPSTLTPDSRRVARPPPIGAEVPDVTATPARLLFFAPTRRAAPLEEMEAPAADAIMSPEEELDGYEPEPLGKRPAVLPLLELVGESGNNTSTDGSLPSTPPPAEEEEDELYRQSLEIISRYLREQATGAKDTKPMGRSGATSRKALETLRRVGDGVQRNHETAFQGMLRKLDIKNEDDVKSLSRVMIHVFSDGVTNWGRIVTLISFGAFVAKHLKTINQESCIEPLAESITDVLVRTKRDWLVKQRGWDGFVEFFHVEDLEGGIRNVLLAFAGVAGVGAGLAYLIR
GLD-1 RNA inh = GLD-1-TGE RNA interaction inhibition (C. elegans); inhibition, % at 5.96 µM; actives 0.44% (n = 320,000); AID 2280; purified GLD-1 + fluorescein TGE RNA, fluorescence polarization; Q17339;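 active = percent inhibition above a per-plate cutoff, the plate mean of test compounds plus 3 SD, cut at about 30% in these data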;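 note: 0% = DMSO wells with GLD-1 and probe and 100% = wells lacking GLD-1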
eLon inh = inhibitors of E. coli Lon protease; purified E. coli Lon protease, fluorescence polarization; inhibition, % at 7.94 µM; actives 0.42% (n = 360,000); AID 602123; in the data active = inhibition above about 13%, passing the limit was not always enough;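 note: 0% = enzyme with probe and DMSO and 100% = no enzyme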
Active calls of the source: *; i = inactive; / = no result shown. Sampled rows, rich in hits. Any-hit rate of the full collection: about 1.5%.

SMILES | MEX-5 binding | Bcl-xL primary | EBV gp42 block | MCL1-BIM inh | GLD-1 RNA inh | eLon inh
CC(=O)OCCCNc1cc(Sc2nc3ccccc3s2)c2nonc2c1[N+](=O)[O-] | -10 | 16 | 78* | 15 | 0 | -18
O=C(NCc1ccccc1)c1cc[n+]([O-])cc1 | -1 | 4 | / | -6 | -2 | 3
Oc1ccccc1N=Cc1c(O)ccc2oc3c(c12)CCCC3 | -4 | 14 | 37 | 15 | 38* | -16
COc1ccc(CNCc2cn(-c3cccc(F)c3)nc2-c2ccc(C)o2)cc1 | -2 | -2 | -6 | -1 | 2 | -5
O=c1cc(-c2ccccc2)oc2cc(O)ccc12 | / | / | / | / | / | 0
Cc1ccccc1C(=O)c1cccn1CC(=O)NCCCc1ccccc1 | -2 | 5 | / | 3 | 3 | 5
O=C(Nc1c2ccccc2nc2ccccc12)C(Cl)(Cl)Cl | -1 | 36* | 8 | 35 | 19 | 9
CC1(OC(=O)c2cccs2)C(=O)C=C2C=C(c3ccc(C#N)cc3)OC=C2C1=O (centres undefined) | -20 | 4 | / | 3 | 6 | /
COC(=O)c1ccccc1NC(=O)N1CSC[C@H]1C(=O)OC | -1 | 6 | -13 | 11 | 6 | -1
C#CCOCCOCCOCCNc1nc(N2CCN(C(=O)[C@H]([C@@H](C)CC)n3cc([C@@H](N)CO)nn3)CC2)nc(N2CCN(C(=O)[C@H]([C@@H](C)CC)n3cc([C@@H](N)CO)nn3)CC2)n1 | -5 | / | -22 | / | / | /
CCCn1nc(Oc2nc(N(C)C)nc(N(C)C)n2)ccc1=O | -1 | 2 | 3 | -1 | 3 | -7
O=C1c2cc(F)ccc2-n2c1nc1ccccc1c2=O | -33* | 8 | / | 4 | -8 | 1
COc1cc(/C=N/N2C(=O)CSC2=S)ccc1O | -1 | 4 | -18 | 4 | -35 | -22
O=C(NNS(=O)(=O)c1ccc([N+](=O)[O-])cc1)C(=O)Nc1cccc(C(=O)O)c1 | -75* | 3 | / | 14 | 5 | 10
Cc1ccc(-c2nnc(Nc3ccc(CC(N)=O)cc3)c3ccccc23)cc1S(N)(=O)=O | -32* | 9 | / | 5 | 7 | -9
CN1C2C=C3C(C#N)=C(N)C(C#N)(C#N)[C@@H](c4cccc(F)c4)[C@@H]3C1CC2 (some centres undefined) | -3 | 31* | 0 | 27 | 23 | -11
COC(=O)C1(NC(=O)NC2CCCCC2)CCCCC1 | 1 | 3 | -2 | -7 | 3 | -15
CC[C@]12c3[nH]c4ccc(OC)cc4c3CCN1C(=O)C(CC(=O)NCc1ccco1)C[C@@H]2C(=O)N1CCN(C(=O)c2ccco2)CC1 (some centres undefined) | / | / | / | / | / | 0
CCN(CC)C(=O)CSc1nc2c(sc(=S)n2-c2ccccc2)c(=O)n1Cc1ccco1 | 1 | 50* | -11 | 5 | -1 | 0
COc1cc(-c2nc3ccccn3c2/N=C/c2ccc(F)cc2)ccc1O | -2 | 4 | 8 | 12 | -2 | -7
O=C(NCC1CCCO1)c1cccc2c1C(=O)c1ccc(N3CCC(Cc4ccccc4)CC3)cc1S2(=O)=O (centres undefined) | / | / | / | / | 6 | -185
C=CCN1C(=O)/C(=C2/Sc3ccc(OC)cc3N2CC)SC1=S | -40* | 2 | / | 0 | -3 | -9
c1ccc2c(c1)nc(N1CCOCC1)c1nnnn12 | -5 | 43* | 41 | 26 | 17 | -22
Cc1cnccc1CN(C)C(=O)CC1C(=O)NCCN1CC1CCCCC1 (centres undefined) | -1 | 10 | -10 | 7 | 6 | 0
Cc1ccsc1C1NC(=O)c2c(sc3c2CCN(C)C3)N1 (centres undefined) | -5 | 37* | -6 | 31 | -32 | -134
SMILES | MEX-5 binding | Bcl-xL primary | EBV gp42 block | MCL1-BIM inh | GLD-1 RNA inh | eLon inh
CN1CCc2c(sc3c2C(=O)NC(c2cccs2)N3)C1 (centres undefined) | -14 | 32* | 17 | 33 | -31 | -77
C/C(O)=C\c1nc2ccccc2oc1=O | -1 | 3 | 5 | -4 | 2 | 11
CCCCCCCCCC(=O)Nc1cccnc1 | 1 | 2 | 6 | 11 | 10 | /
CCN1C(=O)/C(=C2/C=Cc3ccccc3N2C)OC1=S | -28* | 1 | -54 | 5 | -3 | 2
CC1(C(=O)N2CCN(c3ccccc3)CC2)CC1(Cl)Cl (centres undefined) | -2 | 4 | 0 | -4 | 0 | -4
O=C1NC[C@@H](CCCCN2CCN(Cc3ccccc3)C(=O)C2=O)N(Cc2ccccc2)C1=O | / | / | / | / | / | 0
Cc1[nH]nc(NNC(=O)c2ccccc2)c1[N+](=O)[O-] | -83* | -1 | -3 | 5 | 1 | -7
Cc1nn(-c2ccc(Br)cc2)c(=O)c2ccccc12 | -1 | 31* | / | 33 | 27 | 11
CC1CCc2sc(C(=O)NN)cc2C1 (centres undefined) | -1 | -1 | -2 | 3 | 72* | 0
O=C(CSc1ccccc1)NCCSCc1ccccc1 | 1 | 1 | -14 | 7 | 1 | -6
CC(C)SCC(=O)Nc1ncc2c(n1)-c1ccccc1CC2 | -4 | 35* | 49 | 35 | 7 | 4
CN=C(c1ccco1)n1c(=S)nc(-c2ccco2)n(C)c1=S | -2 | 33* | 7 | 34 | 9 | -10
CCCCNC(=O)c1cc2c(=O)n3cccc(C)c3nc2n(Cc2ccncc2)c1=N | -41* | 7 | 8 | 13 | 10 | 5
Oc1cccc(/C=N/NC(=S)Nc2cccnc2)c1O | -12 | 8 | -1 | 11 | 5 | 0
COc1ccc(C(O)(CC(C)C)C(CN2CCOCC2)c2ccccc2)cc1 (centres undefined) | 0 | 47* | / | 0 | 4 | -5
O=C(c1ccc(F)cc1)[C@@H]1[C@@H](C(=O)c2ccccc2)[C@@]2(C(=O)Nc3ccccc32)[C@H]2c3ccccc3C=CN12 | 2 | 27 | 4 | 3 | 34* | /
N#CC1=C(N)OC2=C(CC/C2=C\c2ccccc2)C1c1ccccc1 (centres undefined) | -6 | 8 | 95* | -20 | 41* | -222
Cc1nc2c3ccccc3nc(NNC(=O)CCC(=O)N3CCC(C)CC3)n2n1 | -19 | -1 | / | -1 | 5 | 3
CCOC(=O)N1CCN(/C=C(\C#N)c2nc3ccccc3s2)CC1 | -50* | -43 | -48 | -96 | -76 | -10
Cc1nc(-c2ccc(O)c(O)c2)cs1 | -51* | 23 | -47 | 33 | 4 | 0
CC(=O)Nc1cccc(NC(=O)CSc2ccc(-c3ccco3)nn2)c1 | 1 | 6 | / | 15 | -1 | -1
Nn1c(-c2ccc(F)cc2)nc2ccccc2c1=O | 3 | 5 | / | 8 | -6 | 7
NC(=O)/C(=C/c1ccco1)NC(=O)c1ccc(Br)o1 | -14 | 39* | / | 40* | 24 | -12
